Screen size: about 48,000 compounds; about 550 (1.1%) were called active. Roughly 4% stayed inconclusive and do not appear here. No stated cut-off is given here; in the data, active means potency below about 15 µM; inconclusive means mostly about 16 µM to 33 µM; inactive means weaker than that. What follows is part of a selection rich in actives, with near analogues and random picks from the rest. Where only a bound is given, the exact number is not on record here.
Potency means the concentration at half of the fitted maximal effect.

In this assay the target is Lysosomal acid glucosylceramidase (Homo sapiens) (UniProt P04062). Nature of the assay: Glucocerebrosidase.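 Further: the screen sought inhibitors.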 As to conditions: purified enzyme, resorufin glucoside fluorescence (screen aimed at inhibitors), 20 min. The essentials: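 Wild-type enzyme at 0.2 nM final in 50mM citric acid/KH2PO4, 10mM sodium taurocholate, 0.01% tween-20, pH 5.9, with resorufin beta-D-glucopyranoside at 30 uM final. Compounds titrated, 20 min at RT, red fluorescence read; AC50 from titration.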
Chain of Lysosomal acid glucosylceramidase (Homo sapiens) (P04062 whole entry, looked up): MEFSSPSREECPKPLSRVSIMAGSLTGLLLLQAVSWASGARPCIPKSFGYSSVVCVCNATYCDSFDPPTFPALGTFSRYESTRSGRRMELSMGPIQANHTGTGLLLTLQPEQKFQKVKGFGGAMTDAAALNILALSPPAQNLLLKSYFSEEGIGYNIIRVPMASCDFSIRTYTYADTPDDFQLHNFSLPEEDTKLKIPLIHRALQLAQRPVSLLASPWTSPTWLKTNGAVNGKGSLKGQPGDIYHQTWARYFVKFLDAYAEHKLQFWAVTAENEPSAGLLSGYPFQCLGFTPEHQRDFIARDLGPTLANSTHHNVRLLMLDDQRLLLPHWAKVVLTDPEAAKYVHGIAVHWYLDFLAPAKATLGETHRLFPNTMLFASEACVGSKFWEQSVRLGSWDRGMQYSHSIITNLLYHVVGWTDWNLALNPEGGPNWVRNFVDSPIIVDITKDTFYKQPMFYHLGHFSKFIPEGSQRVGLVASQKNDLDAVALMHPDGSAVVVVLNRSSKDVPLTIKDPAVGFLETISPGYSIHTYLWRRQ
On to `CN(C(=O)COc1ccccc1)c1nnc(-c2ccncc2)s1`, for which the Potency is > 76.9 µM (inactive).
For the compound `CCOc1ncccc1C(=O)OCc1cn2cc(Cl)ccc2n1`, the Potency was > 76.9 µM (inactive).
Turning to `CCNC(=O)CN(c1ccc(C)cc1)S(=O)(=O)c1ccc(SC)cc1`, the Potency is > 76.9 µM (inactive).
`COc1ccc(C(c2nnnn2Cc2cccs2)N2CCN(c3ccccc3)CC2)cc1OC` (stereo not drawn): the Potency was > 76.9 µM (inactive).
For `CCOc1nc(-c2ccc(OC)cc2)ccc1-c1noc(-c2cc(OC)c(OC)c(OC)c2)n1`, the Potency is 6.96 µM (active).
For `CCOc1ccc(NC(=O)N2CC=C(n3c(=O)[nH]c4ccccc43)CC2)cc1` the value was > 76.9 µM (inactive); for `CC(=O)N1CCN(c2ccc(NCc3ccc(C(C)C)cc3)cc2)CC1`, 7.71 µM (active); for `C/C(O)=C\c1nc(=O)c2c(C)cc(C)nc2n1-c1ccccc1`, > 76.9 µM (inactive).
`Fc1ccc(OCc2nn3c(Cn4nnc5ccccc54)nnc3s2)cc1`: the Potency is > 76.9 µM (inactive).
With `O=C(Nc1cnccn1)c1cccnc1`, the Potency was > 76.9 µM (inactive).
Take `COC(=O)Cc1c(C)c2ccc(OCC(=O)NCc3ccc4c(c3)OCO4)cc2oc1=O`: the Potency was > 76.9 µM (inactive).
Take `O=C(NCCCNC(=O)NC1CCCCC1)NC1CCCCC1`: the Potency was > 76.9 µM (inactive).
Regarding `C=CCn1c(SCc2cc(C(=O)OC)c(C)o2)nnc1-c1ccncc1`, the Potency was > 76.9 µM (inactive).
Consider `Cc1ccc(S(=O)(=O)NCc2csc(C)n2)c(C)c1`, for which the Potency was > 76.9 µM (inactive).
With `CCCC(=O)Nc1ccc(C(=O)NCCCn2ccnc2)cc1`, the Potency was 6.73 µM (active).
Take `Cc1ccc(-c2noc(CCC(N)=O)n2)cc1`: the Potency was > 76.9 µM (inactive).
To `O=c1cc(Cn2nnc(-c3ccc(Cl)cc3)n2)nc2sccn12` belongs > 76.9 µM (inactive); to `COc1cccc(C2/C(=C(/O)c3ccncc3)C(=O)C(=O)N2CCCN(C)C)c1` (stereo not drawn), > 76.9 µM (inactive); to `COC(=O)c1ccc(C2NC(=O)NC(C)=C2C(=O)N(C)C)cc1` (stereo not drawn), > 76.9 µM (inactive).
On to `CCNc1nc(N)nc(Oc2ccc(OCC)nn2)n1`, for which the Potency is > 76.9 µM (inactive).
In the case of `Cc1ccc(S(=O)(=O)N(C)CC(=O)N2CCc3ccccc32)cc1`, the Potency was > 76.9 µM (inactive).
As to `Cc1ccc(C(C(=O)NC2CCCC2)N(Cc2ccco2)C(=O)CCC(=O)Nc2ccccn2)cc1` (stereo not drawn), the Potency was > 76.9 µM (inactive).
Regarding `CCN(CC)C(=O)CCC(=O)Nc1ccc(C(=O)OC)cc1`, the Potency was > 76.9 µM (inactive).
With `COc1ccc(C2N=C(N)N=C(N)N2c2ccccc2)cc1OC` (stereo not drawn), the Potency was > 76.9 µM (inactive).
For `COc1ccc(-c2nc(-c3ccccc3)no2)c(OC)c1` the value was > 76.9 µM (inactive); for `Cc1cc(C)cc(N(C(C)C(=O)Nc2c(C)n(C)n(-c3ccccc3)c2=O)S(C)(=O)=O)c1` (stereo not drawn), > 76.9 µM (inactive); for `Cc1ccc(F)cc1NC(=O)c1ccc2c(c1)OCO2`, > 76.9 µM (inactive).
To `O=C(CSc1nnc(-c2ccco2)n1CC1CCCO1)c1ccccc1` (stereo not drawn) belongs > 76.9 µM (inactive); to `CCN1C(=O)/C(=C\N2CCN(c3cccc(Cl)c3)CC2)SC1=S`, 7.83 µM (active); to `Fc1ccc(Cn2nnnc2C(c2cccs2)N2CCCCCC2)cc1` (stereo not drawn), > 76.9 µM (inactive).
Turning to `Cc1ccc(C(=O)CSc2nnc(Cn3nnc4ccccc43)n2C)cc1`, the Potency is > 76.9 µM (inactive).
Turning to `CCOc1ccccc1C(=O)NCCCn1ccnc1`, the Potency was > 76.9 µM (inactive).
`Cc1ccc(C)c(NS(=O)(=O)c2cc(Br)cnc2N)c1`: the Potency was 15.2 µM (active).
Consider `O=S(=O)(Nc1ccccc1N1CCOCC1)c1ccc(Cl)s1`, for which the Potency is > 76.9 µM (inactive).
As to `CCOc1cc(N2CCOCC2)c(OCC)cc1NC(=O)COc1cccc2cccnc12`, the Potency is > 76.9 µM (inactive).
Turning to `CCn1c(SCC(=O)c2ccc(Cl)s2)nnc1-c1cccs1`, the Potency is > 76.9 µM (inactive).
Consider `Cc1cc(N2CCCC2)n2nc(C)c(-c3ccccc3)c2n1`, for which the Potency is 7.9 µM (active).
`CCOC(=O)c1c(C)[nH]c(C)c1C(=O)CSc1nc(N)cc(N)n1`: the Potency is > 76.9 µM (inactive).
With `Cc1cc(Cl)c(S(=O)(=O)NCCC(=O)O)cc1OCC(N)=O`, the Potency was > 76.9 µM (inactive).
For the compound `CC(C)[C@H](NC(=O)Nc1ccc(S(N)(=O)=O)cc1)C(=O)O`, the Potency is > 76.9 µM (inactive).
`O=C(NCc1ccc(Cl)cc1)c1cc2c(nc3sccn32)s1`: the Potency was 8.26 µM (active).
Regarding `COC(=O)c1ccc(C2C3=C(Nc4nnnn42)c2ccccc2OC3)cc1` (stereo not drawn), the Potency is 8.19 µM (active).
With `CCOC(=O)c1sc(N(Cc2ccccc2)C(=O)CN2C(=O)CN(C)C2=O)nc1C`, the Potency was > 76.9 µM (inactive).
As for `COc1cccc2cc(C(C)N(CCCN3CCOCC3)C(=O)Nc3ccc(Cl)cc3)oc12` (stereo not drawn), the Potency is 9.17 µM (active).
Regarding `CCOC(=O)Cc1c(C)nc2c(C#N)c(C)nn2c1C`, the Potency is > 76.9 µM (inactive).
For `CCc1nnc(NC(=O)c2ccc(S(=O)(=O)NC3CCCCC3)cc2)s1` the value was 9.65 µM (active); for `Cc1cccc(NC(=O)COc2ccccc2C)n1`, > 76.9 µM (inactive).
Turning to `Cn1c(CN2CCOCC2)nc2cc(NC(=O)c3ccc(Cl)cc3)ccc21`, the Potency is 52.2 µM (inactive).
Consider `CC1(C)CC(CCC(=O)Nc2ccccc2Cl)C(=O)O1` (stereo not drawn), for which the Potency was > 76.9 µM (inactive).
Consider `CC(C)(C)Oc1ncc(Br)c(OC(C)(C)C)n1`, for which the Potency was > 76.9 µM (inactive).
`O=C(O)CCC(=O)N(Cc1ccco1)c1nc(-c2ccccc2)cs1`: the Potency was > 76.9 µM (inactive).
Take `O=C1N(Cc2ccc3c(c2)OCO3)c2ccccc2C1(O)c1c[nH]c2ccccc12` (stereo not drawn): the Potency is > 76.9 µM (inactive).
With `CCCn1c(=O)c(-c2ccccc2)c(O)c2ccccc21`, the Potency is > 76.9 µM (inactive).
As to `CCC(=O)Nc1ccc(C(=O)CSc2nnc(CNc3ccc(Cl)cc3)o2)cc1OC`, the Potency was > 76.9 µM (inactive).
Turning to `CC(C)NS(=O)(=O)c1ccc(CCC(=O)N2CCOCC2)cc1`, the Potency was > 76.9 µM (inactive).
To `CCOC(=O)c1c(C)[nH]c(C(=O)NCc2ccccc2OC)c1C` belongs > 76.9 µM (inactive); to `CCCc1nnc(NC(=O)CN2C(=O)c3ccccc3S2(=O)=O)s1`, > 76.9 µM (inactive); to `CCOc1cc(C2C(C(=O)OC)=CN(C3CCCC3)C=C2C(=O)OC)cc(Br)c1O`, 6.06 µM (active).
Regarding `COc1ccc(-c2ccc(-c3noc(-c4ccncc4)n3)c(OC)n2)cc1`, the Potency is > 76.9 µM (inactive).
Turning to `CCOc1ccc(NC(=O)Nc2ccc(N(C)C(C)=O)cc2)cc1`, the Potency was > 76.9 µM (inactive).
Take `CCOC(=O)CSc1nnc(NC(=O)c2cccc(S(=O)(=O)N3CCCC3)c2)s1`: the Potency was > 76.9 µM (inactive).
As to `COc1ccc(-c2nnc(SCC(=O)c3ccco3)n2-c2ccccc2)cc1`, the Potency is > 76.9 µM (inactive).
Regarding `COc1ccc2[nH]c(=O)c(CN(Cc3nnnn3CCc3ccccc3)CC3CCCO3)cc2c1` (stereo not drawn), the Potency was 35.8 µM (inactive).
For the compound `CC(C)c1nc2oc3c(N4CCN(C)CC4)ncnc3c2c2c1CCC2`, the Potency is 8.51 µM (active).
Take `CCOC(=O)C1CCN(C(=O)Cn2cc(C#N)c3ccccc32)CC1`: the Potency is > 76.9 µM (inactive).
With `CCc1c(C)nc(N)n2c(SCC(=O)N3CCN(c4ccccc4)CC3)nnc12`, the Potency is > 76.9 µM (inactive).
As for `COc1ccc(C(CNC(=O)c2cccnc2SC)N2CCOCC2)cc1` (stereo not drawn), the Potency was 15 µM (active).
With `CCCCC(=O)Nc1ccc2c(c1)OCCO2`, the Potency was > 76.9 µM (inactive).
As to `O=C(Cn1nnc(-c2ccccc2)n1)NCc1ccccc1`, the Potency was > 76.9 µM (inactive).
With `CC1CCN(C(=O)Cn2cc(C(=O)c3ccco3)c3ccccc32)CC1`, the Potency is 12.7 µM (active).
On to `Cn1c(=O)n(C)c(=O)n(CC(=O)N2CCCCC2)c1=O`, for which the Potency was > 76.9 µM (inactive).
Take `N#Cc1c(N)sc2c1CCN(C(=O)OCc1ccccc1)C2`: the Potency was > 76.9 µM (inactive).
`O=C(CSc1n[nH]c(-c2cccnc2)n1)Nc1ccnc2ccccc12`: the Potency is > 76.9 µM (inactive).
Regarding `Cc1ccc(NC(=O)NCC(c2cccnc2)N2CCOCC2)cc1` (stereo not drawn), the Potency was > 76.9 µM (inactive).
For `COc1ccc(-n2c(C)nc3c(cnn3-c3ccccc3)c2=O)cc1`, the Potency was > 76.9 µM (inactive).
For the compound `Cc1cccc(NC(=O)C2CCCN2S(=O)(=O)c2ccc(F)cc2)c1C` (stereo not drawn), the Potency is > 76.9 µM (inactive).
For `O=C(NCc1cn2ccsc2n1)Nc1ccc(Cl)cc1` the value was > 76.9 µM (inactive).
As to `CCOc1ccc(CNC(=O)C2CCC(=O)N2C2CCCC2)cc1OC` (stereo not drawn), the Potency was > 76.9 µM (inactive).
For `O=c1[nH]nc(Cc2ccccn2)c2ccccc12` the value was > 76.9 µM (inactive).
On to `CCN1C(=O)/C(=C\N2CCN(c3ccccc3)CC2)SC1=S`, for which the Potency was 70.4 µM (inactive).
Regarding `O=C(CSc1nnc(-c2ccccc2)o1)N1CCOCC1`, the Potency is > 76.9 µM (inactive).
As to `CCc1nnc(NS(=O)(=O)c2ccc(NS(=O)(=O)c3ccccc3)cc2)s1`, the Potency is > 76.9 µM (inactive).
For `COc1ccc(CC(=O)Nc2ccc3c(c2)CCC3)cc1S(=O)(=O)N1CCOCC1`, the Potency was > 76.9 µM (inactive).
To `CN1CCC2(CC1)NC(=O)NC2=O` belongs > 76.9 µM (inactive); to `Cc1nc2c(-c3ccccc3)c(C)[nH]n2c(=O)c1Cl`, 5.44 µM (active); to `CCOc1ccc(NC(=O)Nc2cc(C)on2)cc1`, > 76.9 µM (inactive).
With `CCn1c(COc2ccccc2)nnc1SCC(=O)Nc1ccc2c(c1)OCCO2`, the Potency was > 76.9 µM (inactive).
Turning to `O=C(C1CCC(C(=O)N2CCCC2)CC1)N1CCCC1` (stereo not drawn), the Potency is > 76.9 µM (inactive).
Regarding `c1ccc(CCc2nc(-c3ccncc3)no2)cc1`, the Potency is > 76.9 µM (inactive).
Regarding `Cc1ccc(C(C(=O)NCc2ccco2)N(CC2CCCO2)C(=O)Cn2nnc3ccccc32)cc1` (stereo not drawn), the Potency is > 76.9 µM (inactive).
To `O=C(c1ccccc1-c1ccccc1)N1CCOCC1` belongs > 76.9 µM (inactive); to `Cc1cc(C(=O)COC(=O)CCCN2C(=O)c3ccccc3C2=O)c(C)n1C`, > 76.9 µM (inactive); to `Cc1cc(C)nc(NC(=O)Nc2ccccc2C(F)(F)F)n1`, > 76.9 µM (inactive).
